Values joined by “and” are separate entries in the source; they are usually repeats but may differ in a detail not shown here. Equal entries are not always repeated. Active and inactive are the calls of the source. The calls were made as follows: active = hit-call score of the fitted dose curve at least 0.9, where 1 is the maximum; inactive = score below 0.9.

By AC50 is commonly meant the midpoint of the concentration-response curve, whichever way the signal moves.

The target in this test is X-box-binding protein 1 (Homo sapiens) (UniProt P17861). In words: ATG_Xbp1_CIS: Attagene CIS-FACTORIAL HepG2 Assay for human X-box Binding Protein 1 (XBP1) (AID 2282972). The following applies: HepG2 XBP1 cis-element reporter, Attagene multiplex; actives raise or lower the signal. The procedure, abridged: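 HepG2, transient MRTU transfection (cis-promoter driven), 24 h compound exposure. Total RNA → oligo(dT) RT → PCR → 6-FAM labeling → HpaI cut → CE. Bidirectional fit vs DMSO.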
Sequence of X-box-binding protein 1 (Homo sapiens) (P17861 whole entry, looked up): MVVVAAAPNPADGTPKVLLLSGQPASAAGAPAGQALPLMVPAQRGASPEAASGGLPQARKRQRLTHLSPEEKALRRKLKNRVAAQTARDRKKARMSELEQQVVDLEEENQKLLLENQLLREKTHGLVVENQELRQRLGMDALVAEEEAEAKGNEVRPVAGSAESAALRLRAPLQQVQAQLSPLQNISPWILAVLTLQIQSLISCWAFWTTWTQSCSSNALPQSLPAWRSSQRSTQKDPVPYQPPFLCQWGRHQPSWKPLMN
With `O=P(O)(O)OCCC(F)(F)C(F)(F)C(F)(F)C(F)(F)C(F)(F)C(F)(F)F`, the call was inactive.

`[Co]`: the molecule was classed as inactive.

Turning to `O=C(CC(=O)C(F)(F)C(F)(F)F)C(F)(F)F`, the result was inactive.

Regarding `O=C(O)C(F)(F)C(F)(F)C(F)(F)C(F)(F)C(F)(F)C(F)(F)C(F)(F)C(F)(F)Cl`, the AC50 was 58.7 µM (active) and 50 µM (active).

As to `FC(F)(F)C(F)(F)C(F)(F)C(F)(F)C(F)(F)C(F)(F)C(F)(F)Br`, the result was inactive.

As to `CCN(Cc1cccc(S(=O)(=O)O)c1)c1ccc(C(=C2C=CC(=[N+](CC)Cc3cccc(S(=O)(=O)O)c3)C=C2)c2ccc(O)cc2S(=O)(=O)[O-])cc1`, the result was inactive.

Regarding `O=C(O)C(F)(F)C(F)(F)F`, the call was inactive.

As for `C#C[C@]1(O)CC[C@H]2[C@@H]3CCc4cc(OC)ccc4[C@H]3CC[C@@]21C`, the outcome was inactive.

For the molecule `OCCCC(F)(F)C(F)(F)C(F)(F)F`, the molecule was called inactive.

As for `O=C(O)C(F)(F)C(F)(F)C(F)(F)C(F)(F)F`, the outcome was inactive.

As for `O=C(O)C(F)(F)C(F)(F)C(F)(F)C(F)(F)C(F)(F)C(F)(F)C(F)(F)C(F)(F)C(F)(F)C(F)(F)C(F)(F)C(F)(F)C(F)(F)F`, the result was inactive.

In the case of `O=C(O)C=C(C(F)(F)F)C(F)(F)F`, the molecule was classed as inactive.

For `O=S(=O)(O)c1ccc2ccccc2c1`, the molecule was classed as inactive.

Take `CC/C=C\CCOC(=O)c1ccccc1`: the outcome was inactive.

Turning to `CCCCOc1ccc(N)cc1`, the molecule was classed as inactive.

For `CC(C)c1ccccc1N`, the molecule was classed as inactive.

`CC/C=C\CCOC(C)=O`: the result was inactive.

Take `COC(=O)C1CCC(C(=O)OC)CC1` (centres undefined): the call was inactive.

With `FC(F)(F)C(F)(F)C(F)(F)C(F)(F)C(F)(F)C(F)(F)CCS`, the molecule was called inactive.

For the molecule `O=C(O)C(F)(F)C(F)(F)C(F)(F)C(F)(F)C(F)(F)C(F)(F)C(F)(F)C(F)(F)C(F)(F)C(F)F`, the result was inactive.

`c1ccc(B(c2ccccc2)c2ccccc2)cc1`: the AC50 is 31.7 µM (active).

`FC(F)(F)C(F)(F)C(F)(F)N(C(F)(F)C(F)(F)C(F)(F)F)C(F)(F)C(F)(F)C(F)(F)F`: the molecule was classed as inactive.

For the molecule `O=S(=O)(O)C(F)(F)C(F)(F)C(F)(F)C(F)(F)C(F)(F)C(F)(F)C(F)(F)F`, the result was inactive.

With `O=C(O)C(F)(F)C(F)(F)C(F)(F)F`, the molecule was called inactive.

For `COC(OC(C)=O)c1ccccc1` (centres undefined), the result was inactive.

Regarding `OCCCC(F)(F)C(F)(F)C(F)(F)C(F)(F)C(F)(F)C(F)(F)C(F)(F)F`, the AC50 is 72.5 µM (active) and 97.8 µM (active).

As for `CCCCCCCCC(F)(F)C(F)(F)C(F)(F)C(F)(F)C(F)(F)C(F)(F)F`, the molecule was classed as inactive.

Consider `FC(F)(F)C(F)(F)C(F)(F)CI`, for which the call was inactive.

Turning to `FC(F)(F)C(F)(F)C(F)(F)C(F)(F)C(F)(F)C(F)(F)C(F)(F)C(F)(F)F`, the outcome was inactive.

Turning to `Oc1ccc(Nc2ccccc2)cc1`, the outcome was inactive.

Consider `CCCCCC=O`, for which the outcome was inactive.

`CC(CCl)OP(=O)(OC(C)CCl)OC(C)CCl` (centres undefined): the molecule was called inactive.

With `C=CC(F)(F)C(F)(F)C(F)(F)C(F)(F)C(F)(F)C(F)(F)C(F)(F)C(F)(F)C=C`, the molecule was called inactive.

Take `O=S(=O)(OCCOC(F)(F)F)C(F)(F)F`: the molecule was called inactive.
